This note sets out measurements from PubChem BioAssay AID624483 (NMMLSC, 2012).

Among all 360,000 compounds or so, about 11,000 (3.1%) were called active. Another 2% or so got no clear call; they are omitted. The full list was thinned out, with actives kept by preference. Values without a mark were called inactive. Rule as the data show it: active = fluorescence intensity above about 16000; inconclusive = no clear call, values can overlap the other calls; inactive = below that.

The test is described as follows: counter-screen for toxin protease inhibitors: compound fluorescence, primary screen, artefact control for toxin protease inhibitor project, biochemical, multiplex microsphere, HTS (AID 624483). To be noted: compound autofluorescence counterscreen, microsphere flow cytometry; stronger effect = higher value.
As for `CC(C)CCn1cnc2c1c(=O)n(CC(=O)NC(N)=O)c(=O)n2Cc1ccccc1`, the fluorescence intensity is 3800. In the case of `Cc1[nH]c2ccccc2c1C(=O)CN1CC(C)CC(C)C1` (centres undefined), the fluorescence intensity is 4370. For `CC(C(=O)O)n1cnc2sc3c(c2c1=O)CCCC3` (centres undefined) the value was 4940; for `COCOc1cccc(CN2CCC(C)(Oc3ccc(SC)cc3)C2)c1` (centres undefined), 3010. For `COCCOC(=O)c1sc(=S)n(CCOC)c1N` the value was 23500 (active); for `Cn1c(=O)[nH]c(=O)c2c1[nH]c(=S)n2Cc1ccccc1`, 5200; for `O=C(/C=C/c1ccc(Cl)cc1)N1CCN(c2ccccc2[N+](=O)[O-])CC1`, 2480. For the molecule `CCSc1nc(-c2ccc(OC)cc2)cc(-c2ccc(OC)cc2)c1C#N`, the fluorescence intensity was 9530. For `COC(=O)[C@@]1(Sc2ccc(C)cc2)CC(=O)N(c2cccc(SC)c2)[C@@H]1c1ccccc1` the value was 4090; for `CCOc1ccc(OCc2cccc(C(=O)N(CC)CC)c2)cc1`, 2210. For `Cc1c(C#N)c2ncn(CC#N)c(=O)c2n1-c1ccccc1` the value was 2670.

As to `CC(Oc1ccc(F)cc1F)C(=O)/C=C/N(C)C` (centres undefined), the fluorescence intensity is 24200 (active). For `COc1ccc(C)cc1NC(=O)c1ccc(-c2ccc(C(C)=O)cc2)o1` the value was 3980; for `CCCC1=Nc2cc(C(=O)NCc3ccco3)ccc2Sc2ccccc21`, 7310; for `S=C(NCCCc1cnc[nH]1)NCCCN(Cc1ccc(Cl)c(Cl)c1)c1ccc(Br)cn1`, 3910. For `Cc1ccc2sc(N(CCN(C)C)C(=O)/C=C/c3cccs3)nc2c1C` the value was 4390; for `O=c1c([N+](=O)[O-])cccn1Cc1ccc(F)cc1Cl`, 4380; for `COc1ccc(N(CCC#N)S(=O)(=O)c2ccc(Cl)cc2)cc1`, 19700 (active). For `Cc1nc2nc(SCC(=O)Nc3cccc(F)c3)[nH]c2cc1Br`, the fluorescence intensity was 5340.

Regarding `O=C(NCCCN1CCCCCC1)c1ccc(N2CCCC2=O)cc1`, the fluorescence intensity was 3260.

Regarding `O=C(COc1ccc(Br)cc1)OCC(=O)c1ccc[nH]1`, the fluorescence intensity is 3140.

For the molecule `CCc1nc2ccc(C(=O)NC3CCN(Cc4ccccc4)CC3)cn2c1N(CC)CCOC`, the fluorescence intensity is 3640. `CCn1c(C)nc2cc(C(=O)NNS(=O)(=O)c3ccc(C)cc3C)ccc21`: the fluorescence intensity was 22500 (active).

Consider `CC1CCN(C(=O)c2cc3nc(C4CC4)cc(C(F)(F)F)n3n2)CC1`, for which the fluorescence intensity is 3040. In the case of `NC(=O)CSc1c[nH]c2ccccc12`, the fluorescence intensity is 20300 (active). `CCOc1ccc(NC(=O)N(CC(C)C)CC(C)C)cc1`: the fluorescence intensity is 20300 (active).

Consider `CCOc1ccc(NC(=O)Nc2ccc(N(C)C(C)=O)cc2)cc1`, for which the fluorescence intensity was 4350.

With `O=c1cc(CN2CCCCCCC2)c2c(ccc3ccccc32)o1`, the fluorescence intensity is 5650. For `COC(=O)[C@@]1(Cc2ccc(F)cc2)[C@H]2c3cc(C(=O)N(C)C)n(CCc4c[nH]c5ccc(OC)cc45)c3C[C@H]2CN1C(=O)c1ccccc1` the value was 6230; for `CCN(CC)C(=O)C1CCCN(Cc2cccc(Cl)c2)C1` (centres undefined), 2940; for `CCOc1ccc(CCN2C(=S)N([C@@H](CC(C)C)CN3CCC[C@@H]3CN3C(=S)NC[C@@H]3Cc3ccc(O)cc3)C[C@@H]2CC(C)C)cc1`, 6060. For `C=CCn1c(SCC(=O)c2ccc(Br)cc2)nnc1C(C)NC(=O)Cc1ccc(OC)cc1` (centres undefined) the value was 23200 (active); for `COc1ccc(CNC(=O)C2CCCC2)cc1`, 5540; for `CC(C)CCC(C)NC(=O)c1ccc2nccnc2c1` (centres undefined), 4050. Turning to `CCOc1ccc(S(=O)(=O)Nc2nc3cc(OC)ccc3s2)cc1`, the fluorescence intensity is 20400 (active).

For the molecule `O=C(CCN1C(=O)[C@H]2CC=CC[C@H]2C1=O)NCc1nc(-c2ccccc2)no1`, the fluorescence intensity is 4420. `O=C(Nc1cccnc1)c1noc2c1CCCCC2`: the fluorescence intensity is 24400 (active).

As for `O=C(Nc1ccccc1N1CCN(C(=O)c2ccccc2)CC1)c1ccco1`, the fluorescence intensity was 3700.

Consider `CCN(CC)CC1(O)CCN(C(=O)c2ccc(Cl)c(Cl)c2)CC1`, for which the fluorescence intensity was 4500.

Take `CCCCN(C=O)c1c(CC)nc2c(OCCC3CCCCC3)cccn12`: the fluorescence intensity is 3460.

In the case of `O=C(O)CSc1nnc(-c2ccc3c(c2)OCO3)n1-c1ccccc1`, the fluorescence intensity is 2040. For `COc1ccccc1Nc1ncc(C(C)=O)c(C)n1` the value was 2840.

For `COCCNC(=O)c1ccc(Cn2c(SCC(=O)NCC3CCCO3)nc3ccc(Br)cc3c2=O)cc1` (centres undefined), the fluorescence intensity was 5480. Regarding `COc1ccc(NC(=O)c2sc(=O)n(Cc3ccc(S(=O)(=O)N(C)C)cc3)c2C)cc1`, the fluorescence intensity was 5230.

Turning to `O=C(Nc1nnc([C@H]2C[C@H](O)[C@@H](CO)O2)s1)c1cccc(Cl)c1`, the fluorescence intensity is 3090. For `COc1cccc(CNC(=O)COc2cc(O)c3c(c2)OC(C)(C)CC3=O)c1` the value was 5480; for `Cc1cc(C)c2nc(N(CCN(C)C)C(=O)/C=C/c3cccs3)sc2c1`, 4460. With `CCc1ccc2ncc(C(=O)c3ccccc3)c(N3CCOCC3)c2c1`, the fluorescence intensity is 6180. On to `COc1ccc(-n2c(SCC(=O)NCc3cccs3)nnc2-c2ccoc2C)cc1`, for which the fluorescence intensity was 3110. For `CCSc1ccccc1C(=O)NCc1ccc(OC)cc1` the value was 24300 (active); for `Cc1c(NC(=O)c2cc(-c3ccc(Br)cc3)on2)c(=O)n(-c2ccccc2)n1C`, 5870; for `COc1ccc(/C=N/Nc2ncnc3sc4c(c23)CCCC4)cc1O`, 1980. For `CC(C)Cn1cnc2c1c(=O)n(CC(=O)NN)c(=O)n2Cc1ccccc1` the value was 4610; for `COCCOC(=O)C1=C(C)Nc2nc(C)nn2C1c1ccccc1` (centres undefined), 17100 (active). Take `Cc1cccnc1C(NC(=O)C1CCN(Cc2ccc(Cl)c(Cl)c2)CC1)c1ccc(Cl)cc1` (centres undefined): the fluorescence intensity was 3480. Take `COc1ccccc1C1=CC(=O)CCC1`: the fluorescence intensity is 3790. For `COc1ccc(S(=O)(=O)Nc2c(C)n(C)n(-c3ccccc3)c2=O)cc1` the value was 16100 (active); for `CCOc1ccc(NC(=O)CN(C)C(=O)Cc2sc(C)nc2-c2ccc(F)cc2)cc1OCC`, 8360; for `CCOc1ccc2nc(Cl)c(C3CC(c4ccccc4)=NN3C(=O)c3cccs3)cc2c1` (centres undefined), 2410.
